# Source: PubChem BioAssay
# Pol eta inh: qHTS for Inhibitors of Polymerase Eta. DNA polymerase eta (Homo sapiens), Q9Y253. recombinant Pol eta, fluorescent DNA replication assay. Potency, µM (series often up to 114 µM), for inactives: at the highest dose activity change, negative = inhibition, usual class: inhibitors. 1.2% of 390,000 active. AID 588591, 2011; note: potency is the fitted concentration of half-maximal effect; % is set by controls: 0 for no effect and ±100 for the full control effect
#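 Fluorescent replication assay: 50 nM final substrate added after a 15 min room-temperature compound preincubation with 10 nM enzyme. Signal taken at 0 min and again at 10 min.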
# POLB inh: qHTS Assay for Inhibitors of DNA Polymerase Beta; Pol beta primer extension/strand displacement, fluorescence kinetic; Potency, µM (doses to about 114 µM), inactives show at the top dose activity change, negative = inhibition, actives largely listed as inhibitors; 1.3% of 340,000 active; AID 485314, 2010; note: potency is the fitted concentration of half-maximal effect; % is set by controls: 0 for no effect and ±100 for the full control effect
#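 Enzyme-only controls used 10 nM Pol beta; buffer lacking enzyme served as negative control. Compound preincubated 15 min, then 50 nM substrate added; 0 and 10 min reads at room temperature.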
# Pol kappa inh: qHTS for Inhibitors of Polymerase Kappa | 0.53% of 400,000 active | Potency, µM (highest dose often 107 µM), without a hit: top-dose activity, negative = inhibition, usual class: inhibitors | DNA polymerase kappa (Homo sapiens), Q9UBT6 | AID 588579, 2011 | purified Pol kappa, fluorescent DNA synthesis assay, 10 min; note: potency is the fitted concentration of half-maximal effect; % is set by controls: 0 for no effect and ±100 for the full control effect
#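 Pol kappa 10 nM + cpd, 15 min RT; start w/ substrate 50 nM final; fluorescence kinetic read, 0 and 10 min. Neg ctrl: buffer, no enzyme.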
# PI5P4Ka inh: qHTS for Inhibitors of phosphatidylinositol 5-phosphate 4-kinase (PI5P4K); AID 652105, 2013; PI5P4Kalpha enzyme, ADP-Glo luminescence, 60 min; active compounds read low; 1.2% of 330,000 active; max response, %; Phosphatidylinositol 5-phosphate 4-kinase type-2 alpha (Homo sapiens), P48426; active = max response of -50% or lower; inconclusive = between -30% and -50%; inactive = -30% or higher; note: value at the top dose of about 77 µM; % is set by controls: 0 for no effect and ±100 for the full control effect
# Target sequence (P48426 whole entry, looked up): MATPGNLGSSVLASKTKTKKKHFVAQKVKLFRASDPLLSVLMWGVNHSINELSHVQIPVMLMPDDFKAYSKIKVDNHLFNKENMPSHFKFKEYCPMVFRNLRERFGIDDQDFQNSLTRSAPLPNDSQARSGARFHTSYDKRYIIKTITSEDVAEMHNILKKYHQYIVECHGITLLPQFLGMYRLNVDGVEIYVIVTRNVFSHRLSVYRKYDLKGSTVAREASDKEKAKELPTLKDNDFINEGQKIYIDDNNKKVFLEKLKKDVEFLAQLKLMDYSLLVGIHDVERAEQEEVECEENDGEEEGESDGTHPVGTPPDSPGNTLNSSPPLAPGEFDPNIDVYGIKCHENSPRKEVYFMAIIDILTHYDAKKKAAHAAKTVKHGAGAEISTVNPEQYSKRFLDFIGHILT
#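 Reactions run in 0.038 M HEPES pH 7.4, 0.28 mM EGTA, 0.1% CHAPS and 5% DMSO, with PI5P4Kalpha, substrate, compound and 5 microM ATP final, one hour at room temperature. Readout is ADP-Glo luminescence.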
# POLI inh: qHTS for Inhibitors of Polymerase Iota | Pol iota fluorescent replication assay, 10 min | Potency, µM (titrated, usually from 115 µM), without a hit: at the highest dose activity, negative = inhibition, actives largely listed as inhibitors | AID 588590, 2011 | DNA polymerase iota (Homo sapiens), Q9UNA4 | 1% of 390,000 active; note: potency is the fitted concentration of half-maximal effect
#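 Fluorescent replication assay read twice, at 0 min and 10 min after adding 50 nM (final) substrate. Enzyme (10 nM) and compounds were first incubated 15 min at room temperature; enzyme-free buffer wells were negative controls.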
# PI4K2A block: qHTS for small molecular inhibitors of PI4K2A. purified PI4K2A, ADP-Glo luminescence, 1 h; active compounds read low. activity change, negative = inhibition, % at 76.9 µM. 0.13% of 420,000 active; in the data active = activity change below about -50%; inconclusive = mostly about -30% to -49%;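 note: -100% = wells without enzyme as full effect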
#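 ADP-Glo luminescence measured ADP generated by PI4K2A enzyme (4 ug/mL before mixing) with 1.2 mM PI substrate (pre-mix) and 300 microM ATP (pre-mix). Tris pH7.5 buffer with MgCl2, Triton X-100; 1 h reaction at ambient temperature.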
# TbPGK inh: qHTS for inhibitors of Phosphogylcerate Kinase: Hit Validation Screen | TbPGK coupled GAPDH assay, Kinase-Glo luminescence | 79% of 500 active | shares compounds with Pol kappa inh | Potency, µM (titrated, usually from 57.5 µM), for the others: at the highest dose activity change, negative = inhibition, actives largely listed as inhibitors; note: potency is the fitted concentration of half-maximal effect; % is set by controls: 0 for no effect and ±100 for the full control effect; nearly all actives have a fitted effect of over 65% in size
# Pol iota confirm: qHTS for Inhibitors of Polymerase Iota: Confirmatory Assay for Cherry-picked Compounds | 77% of 1,500 active | shares compounds with Pol kappa inh | Potency, µM, most hits filed as inhibitors | AID 720496, 2013 | Pol iota primer extension, TAMRA/BHQ fluorescence; note: potency is the fitted concentration of half-maximal effect
# * marks the source's active call; other numbers are inactive results; ? = inconclusive; · = not tested or not shown; [ ] = another dose, or the depositor's remark. In the library only some 2.8% were active in any assay of this set; here they are far more common. Unless noted, calls come from the whole dose curve; as a rule, active = well fitted curve in the direction sought with a large enough effect; inconclusive = small, poorly fitted or top-dose-only effect, or another doubt; inactive = no such curve, though single readings can be large; an effect the other way counts as inactive or inconclusive.
SMILES,Pol eta inh,POLB inh,Pol kappa inh,PI5P4Ka inh,POLI inh,PI4K2A block,TbPGK inh,others
CCCCC1Cc2[nH][nH]c(=O)c2C(c2ccc(Cl)cc2)O1 (stereo not drawn),·,·,·,-6.2,·,-10.1,·,
CCc1ccc(NC(=O)C2CC=CCC2C(=O)O)cc1 (stereo not drawn),-5.5%,-15.5%,0.8%,-0.2,9.0%,-3.7,·,
O=C(c1ccccc1)c1ccccc1NC(=O)c1ccccc1C(=O)O,-19.0%,5.3%,5.3%,·,7.6%,3.0,·,
O=C(NCc1ccc(F)cc1)C1CCCN(c2cnccn2)C1 (stereo not drawn),-6.9%,35.5%,8.5%,1.9,-11.7%,-3.3,·,
Cc1cccc(NC(=O)c2cc3c(=O)n4ccccc4nc3s2)c1,44.7µM*,7.08µM*,1.5%,-4.9,?,0.4,·,Pol iota confirm=67*
O=C(c1ccc(-c2cccc([N+](=O)[O-])c2)o1)N1CCN(c2ccc([N+](=O)[O-])cc2)CC1,-3.7%,·,-7.1%,0.8,21.2%,-4.3,·,
CCn1c(SCC(=O)Nc2ccc(C(N)=O)cc2)nc2sc(C)c(C)c2c1=O,·,·,·,·,·,-0.5,·,
COC(=O)/C(=C\c1ccc([N+](=O)[O-])o1)NC(=O)c1ccccc1,-9.5%,-1.3%,4.6%,3.5,-7.0%,-1.0,·,
Cc1ccc(NC(=O)CN2C(=O)S/C(=C/c3ccc(-c4cc(C(=O)O)ccc4C)o3)C2=O)cc1C,20µM*,7.08µM*,79.4µM*,·,22.4µM*,-11.8,7.3µM*,
COc1ccc(-c2ccc(SC)nn2)cc1,-5.7%,14.5%,7.7%,?,73.8%,-72.3*,9.19µM*,
Cc1ccc(CS(=O)Cc2ccc(C(=O)NCc3ccc4c(c3)OCO4)o2)cc1 (stereo not drawn),-24.7%,43.3%,1.8%,-2.3,38.9%,0.4,·,
CCOc1ccc(N=Nc2ccc(O)c3ncccc23)cc1,-17.7%,29.5%,-5.4%,0.1,73.6%,4.3,·,
COc1cccc(C(=O)O/N=C(\N)c2ccccn2)c1,-1.4%,15.6%,-5.7%,-73.2*,-9.8%,-72.7*,14.6µM*,
CCOC(=O)c1cnc2cc(F)c(F)cc2c1Nc1ccccc1O,5.8%,25.0%,3.8%,·,20.1%,-0.6,·,
COc1cccc(NC(=O)Cn2cc(C(=O)c3ccc(C)cc3)c(=O)c3cc(OC)ccc32)c1,79.4µM*,20µM*,1.8%,·,?,1.1,·,Pol iota confirm=47.4*
O=C(COc1ccc(/C=N/NC(=O)c2ccc(O)cc2)cc1)Nc1cccc([N+](=O)[O-])c1,14.1µM*,10µM*,?,-10.6,?,-0.3,11.6µM*,Pol iota confirm=?
O=C(Nc1cccc(S(=O)(=O)NC2=NCCCCC2)c1)c1cc(-c2ccncc2)nc2ccccc12,-15.1%,-0.4%,-19.8%,-0.2,-7.5%,-4.9,·,
CCOC(=O)c1c(C)c(-c2ccccc2)n(CC(=O)Nc2cc(C)cc(C)c2)c1C,-12.1%,1.6%,9.0%,·,7.3%,1.4,·,
O=C1/C(=C/c2ccco2)CCC1C1CCCC1 (stereo not drawn),-13.7%,1.6%,12.5%,2.6,27.2%,5.3,·,
O=C(/C=C/c1ccc([N+](=O)[O-])cc1)Oc1ccc(/C=N/NC(=O)c2ccncc2)cc1,?,-1.6%,22.4µM*,-1.3,79.4µM*,20.0,·,Pol iota confirm=?
COCCNC(=O)/C(C#N)=C/c1ccc(O)cc1,-4.1%,1.1%,3.9%,?,20.5%,-69.3*,16.3µM*,
CC1=C(C(=O)OCc2ccccc2)C(c2ccc(Br)cc2)NC(=O)N1CCCCCC(=O)O (stereo not drawn),1.2%,·,2.5%,-21.0,?,1.5,·,
Cc1ccnc(NC(=O)c2ccc3c(c2)OCO3)c1,-1.9%,2.9%,-9.6%,-24.8,140.2%,?,20.6µM*,
CC(=O)Nc1sc2c(c1-c1nc3ccccc3s1)CN(C(C)C)C2,·,·,·,·,·,-5.3,·,
COc1ccc(S(=O)(=O)Cc2ccc(C(=O)N3CCN(Cc4ccccc4)CC3)o2)cc1,-15.6%,-20.2%,0.1%,6.6,18.3%,2.7,·,
SMILES,Pol eta inh,POLB inh,Pol kappa inh,PI5P4Ka inh,POLI inh,PI4K2A block,TbPGK inh,others
Cc1ccc(C(=O)O/N=C(\N)c2ccccn2)c(Cl)c1,-0.4%,17.4%,-6.3%,-62.0*,6.5%,-70.1*,18.3µM*,
COc1cc(/C=N/Nc2nncn2/N=C/c2ccc(O)c(OC)c2)ccc1O,-32.9%,2.2%,-8.4%,-22.6,20µM*,-22.3,?,
C/C=C\C=C/C(=O)Nc1cccc(C2=NOC3(C2)C[C@H](C(N)=O)N(C(=O)c2ccc(OC)cc2)C3)c1 (stereo partly drawn),20µM*,-1.3%,?,?,25.1µM*,-26.4,·,Pol iota confirm=?
Cc1ccnc(N2C(=O)c3ccccc3C2O)c1 (stereo not drawn),0.4%,42.9%,-0.9%,-58.0*,-20.2%,6.8,10.3µM*,
O=[N+]([O-])c1ccc(C=C2c3ccccc3-c3ccccc32)cc1,·,·,12.6%,·,-1.1%,·,·,
C=CCOc1c(Br)cc(C2NC(=O)NC(C)=C2C(C)=O)cc1OCC (stereo not drawn),-7.7%,-11.4%,-5.3%,·,-3.2%,4.2,·,
O=C(N/N=C/c1c[nH]c2ccccc12)c1sc2ccccc2c1Cl,-11.5%,0.5%,-19.1%,1.3,139.1%,4.1,·,
CCN1C(=O)c2ccccc2C1Nc1ccc(OCCN2CCCCC2)cc1 (stereo not drawn),·,·,·,·,·,-1.1,·,
O=C(O)C1OC(Oc2c(-c3ccc(O)c(O)c3)oc3cc(O)cc(O)c3c2=O)C(O)C(O)C1O (stereo not drawn),6.31µM*,8.91µM*,14.1µM*,?,22.4µM*,-4.0,10.3µM*,
Cc1cc(C)c2cc3c(N)c(C(=O)Nc4c(C)[nH]c(=O)[nH]c4=O)sc3nc2c1,44.7µM*,?,-20.2%,-23.3,?,5.4,·,Pol iota confirm=?
Cc1ccc(SCC(=O)Nc2ccc(O)c(-c3nc4cc(C)ccc4o3)c2)cc1,-11.4%,-0.5%,2.0%,·,27.4%,3.1,·,
O=C(COC(=O)/C=C/c1ccco1)Nc1cc(S(=O)(=O)N2CCOCC2)ccc1Cl,?,·,?,-4.6,50.1µM*,0.0,?,
